Laboratory results taken from the antibiotic and cytotoxicity screens of Wong et al. (2023).
Out of some 39,000 compounds screened, about 3,300 (8.5%) were called active. Shown is part of a subset that was picked to be rich in actives.

Tested on: HepG2
Test: cytotoxicity call (relative viability < 0.9)
Conditions: 10 µM

Row | Structure (SMILES) | cytotoxicity call
1 | C[C@@H]1CCCCO[C@H](CN(C)C(=O)Nc2ccc(C(F)(F)F)cc2)[C@H](C)CN([C@H](C)CO)C(=O)c2cc(NC(=O)CCC(F)(F)F)ccc2O1 | inactive
2 | C[C@H]1CN([C@@H](C)CO)C(=O)c2cc(NC(=O)Cn3cnnn3)ccc2O[C@@H]1CN(C)S(=O)(=O)c1ccc(F)cc1 | inactive
3 | C=CCOc1ccc(C(=O)C2=C(O)C(=O)N(CCCN3CCOCC3)[C@@]23C(=O)N(C)c2ccccc23)cc1C | inactive
4 | C[C@H]1CN([C@@H](C)CO)C(=O)Cc2cc(NC(=O)Nc3ccccc3)ccc2O[C@H]1CN(C)Cc1ccc(C(=O)Nc2ccccc2N)cc1 | inactive
5 | C[C@@H]1CCCCO[C@@H](CN(C)C(=O)Nc2ccc(C(F)(F)F)cc2)[C@H](C)CN([C@@H](C)CO)C(=O)c2cc(NS(=O)(=O)c3ccccc3)ccc2O1 | inactive
6 | C[C@H](CO)N1C[C@H](C)[C@@H](CN(C)C(=O)c2cccc(F)c2)Oc2cc(-c3ccncc3)ccc2S1(=O)=O | inactive
7 | Cc1noc(C)c1S(=O)(=O)Nc1ccc2c(c1)C(=O)N([C@@H](C)CO)C[C@H](C)[C@H](CN(C)S(=O)(=O)c1ccc(Cl)cc1)O2 | inactive
8 | CN1CCN(C(=O)C[C@H]2CC[C@@H](NC(=O)c3ccc4c(c3)OCO4)[C@H](CO)O2)CC1 | inactive
9 | Cc1ccc(S(=O)(=O)N(C)C[C@H]2OCCCC[C@@H](C)Oc3ccc(NC(=O)Nc4ccc(F)cc4)cc3C(=O)N([C@H](C)CO)C[C@H]2C)cc1 | inactive
10 | C[C@@H]1CN([C@@H](C)CO)C(=O)c2cc(NC(=O)C3CCCCC3)ccc2O[C@H]1CN(C)Cc1ccc(-c2ccccc2)cc1 | inactive
11 | C[C@@H]1CN([C@H](C)CO)C(=O)c2cc(NS(C)(=O)=O)ccc2O[C@@H](C)CCCCO[C@H]1CN(C)Cc1ccc(Cl)c(Cl)c1 | active
12 | COc1ccc(NC(=O)N(C)C[C@H]2OCCCC[C@@H](C)Oc3ccc(NS(=O)(=O)c4ccccc4)cc3C(=O)N([C@@H](C)CO)C[C@H]2C)cc1 | inactive
13 | Cc1ccc(S(=O)(=O)Nc2ccc3c(c2)C(=O)N([C@H](C)CO)C[C@@H](C)[C@H](CN(C)Cc2ccccc2)OCCCC[C@H](C)O3)cc1 | active
14 | CC(=O)N1CCC2(CC1)NC(=O)NC2=O | inactive
15 | CN1CCN(C(=O)C[C@@H]2CC[C@H]3[C@H](COc4ccc(NC(=O)c5cscn5)cc4C(=O)N3C)O2)CC1 | inactive
16 | C[C@@H]1CN([C@@H](C)CO)C(=O)c2cccc(NS(=O)(=O)c3ccc(Cl)cc3)c2O[C@@H]1CN(C)C(=O)Nc1ccc(C(F)(F)F)cc1 | active
17 | C[C@H](CO)N1C[C@H](C)[C@H](CN(C)S(=O)(=O)c2ccccc2)Oc2ccc(NS(=O)(=O)c3cn(C)cn3)cc2CC1=O | inactive
18 | C[C@H]1CN([C@@H](C)CO)S(=O)(=O)c2ccc(Br)cc2O[C@@H]1CN(C)C(=O)c1cnccn1 | inactive
19 | C[C@H](CO)N1C[C@H](C)[C@@H](CN(C)C(=O)c2ccc3c(c2)OCO3)Oc2cc(C#Cc3ccccc3F)ccc2S1(=O)=O | inactive
20 | C[C@@H]1CCCCO[C@H](CN(C)C(=O)NC2CCCCC2)[C@H](C)CN([C@H](C)CO)C(=O)c2cc(NC(=O)Nc3ccc(C(F)(F)F)cc3)ccc2O1 | inactive
21 | CC1CN(c2c(F)c(N)c3c(=O)c(C(=O)O)cn(C4CC4)c3c2F)CC(C)N1 (stereo unspecified) | inactive
22 | CO[C@@H](C(=O)N(C)C[C@@H]1OCc2ccccc2-c2c(n(C)c3ccccc23)C(=O)N([C@@H](C)CO)C[C@H]1C)c1ccccc1 | inactive

Row | Structure (SMILES) | cytotoxicity call
23 | C[C@H]1CCCCO[C@@H](CN(C)Cc2ccc(C(F)(F)F)cc2)[C@@H](C)CN([C@@H](C)CO)C(=O)c2cc(NS(=O)(=O)c3cccs3)ccc2O1 | inactive
24 | COc1ccc(S(=O)(=O)N(C)C[C@H]2Oc3ccc(NC(=O)Cc4ccccc4)cc3C(=O)N([C@H](C)CO)C[C@@H]2C)cc1 | inactive
25 | C[C@@H]1CCCCO[C@@H](CN(C)Cc2ccc3c(c2)OCO3)[C@@H](C)CN([C@H](C)CO)C(=O)c2cc(NS(=O)(=O)c3ccc(F)cc3)ccc2O1 | active
26 | CC1C(=O)OC2C1CCC1(C)CCC(=O)C(C)C21 (stereo unspecified) | inactive
27 | O=c1[nH]ncn1-c1ccccc1 | inactive
28 | C[C@@H]1CN([C@H](C)CO)C(=O)c2cc(NS(=O)(=O)c3ccc(F)cc3)ccc2O[C@H]1CN(C)S(=O)(=O)c1ccccc1 | inactive
29 | C[C@H]1CN([C@@H](C)CO)C(=O)Cc2cc(NC(=O)Nc3ccc(C(F)(F)F)cc3)ccc2O[C@@H]1CN(C)Cc1ccc(Cl)c(Cl)c1 | inactive
30 | C[C@@H]1CCCCO[C@H](CN(C)C(=O)Nc2cccc3ccccc23)[C@@H](C)CN([C@H](C)CO)C(=O)c2cc(N(C)C)ccc2O1 | inactive
31 | O=C(C[C@@H]1C[C@@H]2c3cc(NC(=O)Nc4ccc(C(F)(F)F)cc4)ccc3O[C@@H]2[C@@H](CO)O1)NCc1ccc(Cl)cc1 | inactive
32 | CSc1ccc2cc(CN(C[C@H]3CCCO3)C(=O)c3ccco3)c(N(C)Cc3csc(C)n3)nc2c1 | inactive
33 | C[C@@H]1CN([C@@H](C)CO)C(=O)c2c(c3ccccc3n2C)-c2ccccc2CO[C@H]1CN(C)Cc1ccccc1 | active
34 | C[C@@H](N)CCc1ccc(Br)cc1 | inactive
35 | COc1ccc(NC(=O)Nc2ccc3c(c2)C(=O)N([C@H](C)CO)C[C@H](C)[C@@H](CN(C)Cc2ccc(C(=O)O)cc2)OCCCC[C@H](C)O3)cc1 | inactive
36 | CCOC(=O)c1cc2c(c(-c3ccccc3)n1)[C@@H](CCO[Si](C)(C)C(C)(C)C)N([S@](=O)C(C)(C)C)C2 | inactive
37 | C[C@@H]1CN([C@@H](C)CO)C(=O)c2cc(NC(=O)Nc3ccccc3)ccc2O[C@@H](C)CCCCO[C@@H]1CN(C)Cc1ccc2c(c1)OCO2 | active
38 | COc1ccc(S(=O)(=O)Nc2ccc3c(c2)C(=O)N([C@H](C)CO)C[C@@H](C)[C@@H](CN(C)S(=O)(=O)c2ccc(OC)cc2)O3)cc1 | inactive
39 | COc1ccc(CN(C)C[C@H]2OCCCC[C@@H](C)Oc3ccc(NC(=O)Cc4ccccc4)cc3C(=O)N([C@H](C)CO)C[C@H]2C)cc1 | inactive
40 | C[C@@H](O)CC1=C[C@H]([C@@H](C)O)OC1=O | inactive
41 | CC(C)(C[C@H]1CN(S(=O)(=O)c2cccc(C(F)(F)F)c2)c2cc(-c3cc(F)cc(OC(F)F)c3)ccc2O1)C(=O)O | inactive
42 | C[C@@H]1CN([C@@H](C)CO)C(=O)c2cc(NS(=O)(=O)c3ccccc3)ccc2O[C@@H]1CN(C)Cc1ccc(Cl)c(Cl)c1 | active
43 | Cc1ccc(S(=O)(=O)N(C)C[C@H]2OCCCC[C@H](C)Oc3ccc(NC(=O)NC4CCCCC4)cc3C(=O)N([C@@H](C)CO)C[C@@H]2C)cc1 | inactive
44 | C[C@@H]1CCCCO[C@H](CN(C)Cc2ccc(Cl)c(Cl)c2)[C@H](C)CN([C@@H](C)CO)C(=O)c2cc(NC(=O)c3ccccc3)ccc2O1 | inactive
